Results filed as inconclusive are left out. Active and inactive are the calls of the source. Calls come from the whole dose curve; as a rule, active = well fitted curve in the direction sought with a large enough effect in the repeat runs; inconclusive = weak or mixed curves; inactive = no such curve, though single readings can be large; an effect the other way counts as inactive or inconclusive.
Columns and labels:
[1] = A CellTox Green Cytotoxicity Assay to monitor cytotoxicity in HEK293 cells - 40 hour (AID 1224871); note: nearly all actives have a fitted effect of over 45% in size
Summary of the method: (§1)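 HEK293 cells premixed with CellTox Green dye were seeded at 600 cells/well and left 5 h at 37 C/5% CO2 before pin transfer of 23 nL compound in DMSO. Fluorescence from dye bound to dead-cell DNA was read during 40 h treatment.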

[2] = A CellTox Green Cytotoxicity Assay to monitor cytotoxicity in HEK293 cells - 24 hour (AID 1224875); note: series mostly up to about 77 µM; nearly all actives have a fitted effect of over 45% in size
Summary of the method: as §1

[3] = A CellTox Green Cytotoxicity Assay to monitor cytotoxicity in HepG2 cells - 16 hour (AID 1224876); note: nearly all actives have a fitted effect of over 45% in size; note: potency is the fitted concentration of half-maximal effect
Summary of the method: (§2)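 HepG2 cells were seeded together with the CellTox Green dye at 600 cells/well, left 5 h at 37 C/5% CO2, then given compounds in DMSO. Fluorescence from dye bound to dead-cell DNA was read repeatedly over 40 h of treatment at 37 C.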

[4] = qHTS RealTime-Glo MT Cell Viability Assay in HEK293 cells - 0 hour (AID 1224880); note: top concentration of the series differs between compounds; nearly all actives have a fitted effect of over 45% in size
Summary of the method: (§3)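 HEK293 cells mixed with RealTime-Glo reagents (NanoLuc plus cell-permeant prosubstrate) at 600 cells/well, preincubated 5 h at 37 C/5% CO2, then given 23 nL compound in DMSO. Nonlytic luminescence from viable cells was read at 0, 8, 16, 24, 32 and 40 h.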

[5] = A CellTox Green Cytotoxicity Assay to monitor cytotoxicity in HEK293 cells - 32 hour (AID 1224881); note: nearly all actives have a fitted effect of over 40% in size
Summary of the method: as §1

[6] = A CellTox Green Cytotoxicity Assay to monitor cytotoxicity in HepG2 cells - 0 hour (AID 1224882); note: nearly all actives have a fitted effect of over 35% in size
Summary of the method: as §2

[7] = A CellTox Green Cytotoxicity Assay to monitor cytotoxicity in HEK293 cells - 8 hour (AID 1224884); note: nearly all actives have a fitted effect of over 35% in size
Summary of the method: as §1

[8] = qHTS RealTime-Glo MT Cell Viability Assay in HEK293 cells - 8 hour (AID 1224887); note: top concentration of the series differs between compounds; nearly all actives have a fitted effect of over 50% in size
Summary of the method: as §3

[9] = A CellTox Green Cytotoxicity Assay to monitor cytotoxicity in HEK293 cells - 16 hour (AID 1224888); note: nearly all actives have a fitted effect of over 35% in size
Summary of the method: as §1

[10] = qHTS RealTime-Glo MT Cell Viability Assay in HepG2 cells - 0 hour (AID 1224889); note: nearly all actives have a fitted effect of over 50% in size
Summary of the method: (§4)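 Real-time, nonlytic viability: 600 HepG2 cells/well mixed with NanoLuc enzyme plus prosubstrate; 5 h settle, compound (DMSO) added by pintool; luminescence monitored over 40 h at 37 C.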

[11] = qHTS RealTime-Glo MT Cell Viability Assay in HepG2 cells - 40 hour (AID 1224870); note: nearly all actives have a fitted effect of over 50% in size
Summary of the method: (§5)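 HepG2 cells (600/well) mixed with RealTime-Glo MT reagent, settled 5 h at 37 C/5% CO2 before compound addition. Nonlytic NanoLuc luminescence from viable-cell prosubstrate reduction read repeatedly during 40 h treatment at 37 C.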

[12] = qHTS RealTime-Glo MT Cell Viability Assay in HepG2 cells - 8 hour (AID 1224873); note: nearly all actives have a fitted effect of over 55% in size
Summary of the method: as §5

[13] = qHTS RealTime-Glo MT Cell Viability Assay in HEK293 cells - 40 hour (AID 1224874); conditions: RealTime-Glo luminescence; max response: active compounds read low; note: nearly all actives have a fitted effect of over 50% in size; note: potency is the fitted concentration of half-maximal effect
Summary of the method: as §3

[14] = qHTS RealTime-Glo MT Cell Viability Assay in HepG2 cells - 32 hour (AID 1224877); note: nearly all actives have a fitted effect of over 55% in size
Summary of the method: as §4

[15] = A CellTox Green Cytotoxicity Assay to monitor cytotoxicity in HepG2 cells - 24 hour (AID 1224878); note: nearly all actives have a fitted effect of over 45% in size
Summary of the method: as §2

[16] = A CellTox Green Cytotoxicity Assay to monitor cytotoxicity in HepG2 cells - 40 hour (AID 1224879); note: nearly all actives have a fitted effect of over 40% in size
Summary of the method: as §2

[17] = A CellTox Green Cytotoxicity Assay to monitor cytotoxicity in HepG2 cells - 32 hour (AID 1224883); note: nearly all actives have a fitted effect of over 50% in size
Summary of the method: as §2

[18] = qHTS RealTime-Glo MT Cell Viability Assay in HEK293 cells - 24 hour (AID 1224886); note: nearly all actives have a fitted effect of over 50% in size; note: potency is the fitted concentration of half-maximal effect; for activity change, negative = cytotoxicity: top concentration of the series differs between compounds
Summary of the method: (§6)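 Cells + reagent dispensed (600 cells/well, HEK293) → 5 h at 37 C/5% CO2 → 23 nL compound in DMSO pinned → 40 h at 37 C → luminescence read at 0, 8, 16, 24, 32, 40 h.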

[19] = qHTS RealTime-Glo MT Cell Viability Assay in HEK293 cells - 16 hour (AID 1224872)
Summary of the method: as §6

[20] = qHTS RealTime-Glo MT Cell Viability Assay in HepG2 cells - 16 hour (AID 1224885); note: nearly all actives have a fitted effect of over 50% in size
Summary of the method: as §4
% is set by controls: 0 for no effect and ±100 for the full control effect.

Nc1cccc2c(N)cccc12
inactive: Potency [1] | Potency [2] | Potency [3] | Potency [4] | Potency [5] | Potency [6] | Potency [7] | Potency [8] | Potency [9] | Potency [10]

CCCCCCCC(=O)Oc1c(Br)cc(C#N)cc1Br
inactive: Potency [11] | Potency [12] | Potency [2] | Potency [14] | Potency [15] | Potency [16] | Potency [4] | Potency [6] | Potency [17] | Potency [7] | Potency [9] | Potency [10]
active: Potency [13] 38.8 µM | Potency [18] 38.8 µM

Nc1ccn([C@H]2CS[C@@H](CO)O2)c(=O)n1
inactive: Potency [11] | Potency [19] | Potency [12] | max response [13] -7.77% | Potency [2] | Potency [3] | Potency [15] | Potency [16] | Potency [4] | Potency [5] | Potency [17] | Potency [7] | Potency [18] | Potency [8] | Potency [9] | Potency [10]

CSSc1ccoc1C
inactive: Potency [11] | Potency [12] | max response [13] 0.757% | Potency [2] | Potency [3] | Potency [14] | Potency [15] | Potency [16] | Potency [4] | Potency [5] | Potency [6] | Potency [17] | Potency [20] | Potency [18] | Potency [8] | Potency [9] | Potency [10]

Nc1ccc(F)cc1
inactive: Potency [11] | Potency [19] | Potency [12] | max response [13] 14.2% | Potency [2] | Potency [3] | Potency [15] | Potency [16] | Potency [4] | Potency [5] | Potency [6] | Potency [17] | Potency [7] | Potency [20] | Potency [18] | Potency [8] | Potency [10]

CC(C)C(=O)OCCOc1ccccc1
inactive: Potency [11] | Potency [12] | max response [13] 2.62% | Potency [3] | Potency [14] | Potency [15] | Potency [16] | Potency [4] | Potency [5] | Potency [6] | Potency [17] | Potency [7] | Potency [20] | Potency [18] | Potency [9] | Potency [10]

Cc1ccc2c(c1[N+](=O)[O-])C(=O)c1ccccc1C2=O
active: Potency [13] 0.958 µM
inactive: Potency [11] | Potency [12] | Potency [2] | Potency [3] | Potency [14] | Potency [15] | Potency [16] | Potency [5] | Potency [6] | Potency [17] | Potency [7] | Potency [20] | Potency [9] | Potency [10]

c1ccc(CCCc2ccncc2)cc1
inactive: Potency [11] | Potency [12] | max response [13] -19.7% | Potency [4] | Potency [6] | Potency [7] | Potency [20] | Potency [8] | Potency [10]
active: Potency [3] 12.3 µM

C[C@@H]1[C@H](O)[C@@H](C)/C=C/C=C\C=C\C=C\C=C\C=C\C=C\[C@H](O[C@@H]2O[C@H](C)[C@@H](O)[C@H](N)[C@@H]2O)C[C@@H]2O[C@](O)(C[C@@H](O)C[C@@H](O)[C@H](O)CC[C@@H](O)C[C@@H](O)CC(=O)O[C@H]1C)C[C@H](O)[C@H]2C(=O)O (stereo in doubt)
inactive: Potency [11] | Potency [19] | Potency [12] | max response [13] -0.557% | Potency [3] | Potency [14] | Potency [15] | Potency [16] | Potency [4] | Potency [6] | Potency [7] | Potency [20] | Potency [18] | Potency [8] | Potency [9] | Potency [10]

Nc1ccc(S(=O)(=O)NCc2ccccc2)cc1
inactive: Potency [11] | Potency [19] | Potency [12] | max response [13] -2.82% | Potency [2] | Potency [3] | Potency [14] | Potency [16] | Potency [4] | Potency [5] | Potency [17] | Potency [20] | Potency [18] | Potency [8] | Potency [9] | Potency [10]

COc1ccc(N)c([N+](=O)[O-])c1
inactive: Potency [11] | Potency [12] | max response [13] -15.1% | Potency [2] | Potency [14] | Potency [15] | Potency [16] | Potency [4] | Potency [5] | Potency [6] | Potency [17] | Potency [7] | Potency [20] | Potency [18] | Potency [8] | Potency [9] | Potency [10]

Cc1ccc2nc(N)[nH]c(=O)c2c1Sc1ccncc1
inactive: Potency [11] | Potency [19] | Potency [2] | Potency [3] | Potency [14] | Potency [15] | Potency [16] | Potency [4] | Potency [5] | Potency [6] | Potency [17] | Potency [7] | Potency [18] | Potency [9] | Potency [10]

CCC(Cl)CC(Cl)C(Cl)C(Cl)C(Cl)C(C)Cl (configuration not stated)
inactive: activity change, negative = cytotoxic [11] -0.479% [at 15.8 µM] | viability change, negative = cytotoxic [12] 0.0251% [at 15.8 µM] | cytotoxicity [15] 2.51% [at 15.8 µM] | cytotoxicity increase [16] 0.801% [at 15.8 µM] | cytotoxicity [6] 0.838% [at 15.8 µM] | cytotoxicity increase [17] 1.37% [at 15.8 µM] | activity change, negative = cytotoxic [20] -2.19% [at 15.8 µM] | activity change, negative = cytotoxicity [10] 1.09% [at 15.8 µM]
